Assay outcomes as filed in PubChem.
Sampled rows, rich in hits. Any-hit rate of the full collection: about 19%.
DT40 TDP1 no CPT – qHTS for Inhibitors of human tyrosyl-DNA phosphodiesterase 1 (TDP1): qHTS in cells in absence of CPT; DT40 Tdp1-/- hTDP1 cells, no CPT, ATP luminescence, 48 h; Potency, µM (top dose mostly 46.2 µM), actives largely listed as inhibitors; 420,000 compounds, 15% hits; AID 686978, 2013; also: nearly all actives have a fitted effect of over 55% in size
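Compound effects on proliferation are scored in DT40 Tdp1-/-;hTDP1 cells in the absence of CPT. ATP levels (CellTiter-Glo luminescence) are recorded after a ≥48 hr, 37 °C incubation.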
TDP1 inh – blocks human tyrosyl-DNA phosphodiesterase 1; AID 485290; Q9NUW8; 350,000 compounds, 0.28% hits; recombinant TDP1, AlphaScreen DNA substrate cleavage; Potency, µM (doses to about 130 µM), hits mostly inhibitors; also: nearly all actives have a fitted effect of over 40% in size
Target sequence (Q9NUW8 whole entry, looked up): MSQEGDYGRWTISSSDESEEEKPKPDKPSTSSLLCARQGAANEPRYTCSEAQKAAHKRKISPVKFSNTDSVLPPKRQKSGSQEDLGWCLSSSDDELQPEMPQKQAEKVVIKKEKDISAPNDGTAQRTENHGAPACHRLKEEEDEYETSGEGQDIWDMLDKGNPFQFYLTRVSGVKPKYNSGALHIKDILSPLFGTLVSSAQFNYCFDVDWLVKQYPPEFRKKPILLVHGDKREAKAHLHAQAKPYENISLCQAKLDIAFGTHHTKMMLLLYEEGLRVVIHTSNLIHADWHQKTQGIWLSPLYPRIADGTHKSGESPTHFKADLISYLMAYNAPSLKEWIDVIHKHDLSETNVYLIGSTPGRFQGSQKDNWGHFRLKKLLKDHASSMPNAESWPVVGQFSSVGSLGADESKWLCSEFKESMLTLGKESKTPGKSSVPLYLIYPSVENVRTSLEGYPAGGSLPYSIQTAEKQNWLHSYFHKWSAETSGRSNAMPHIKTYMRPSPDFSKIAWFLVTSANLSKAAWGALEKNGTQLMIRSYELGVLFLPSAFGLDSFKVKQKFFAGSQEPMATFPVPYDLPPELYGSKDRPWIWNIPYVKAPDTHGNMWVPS
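Enzyme-compound mixtures sat 15 min at room temperature, followed by a 5 min reaction with 15 nM final substrate and 10 min with AlphaScreen beads. Recombinant human Tdp1 was used at 1 nM final.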
TDP1 cell CPT – growth inhibition of DT40 Tdp1-/-;hTDP1 cells with camptothecin (screen for TDP1 inhibitors); chicken DT40 Tdp1-/-;hTDP1 cells + 20 nM CPT, ATP luminescence, 48 h; Potency, µM (highest dose often 46.2 µM), hits mostly inhibitors; 420,000 compounds, 12% hits; AID 686979; also: nearly all actives have a fitted effect of over 55% in size
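Cell growth measured by CellTiter-Glo luminescence after a minimum 48 h, 37 C compound exposure with 20 nM CPT in Tdp1-knockout DT40 cells stably expressing hTDP1, seeded 400/well; qHTS titration format.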
TGFb SMAD3 inh – TGF-b pathway inhibition; HepG2 CAGA-GFP TGF-b/SMAD3 reporter, GFP fluorescence, 18 h; TGF-beta stimulated, 500 pg/mL final; Potency, µM (titrated, usually from 46.1 µM), hits mostly inhibitors; 410,000 compounds, 1.2% hits; AID 588855; also: nearly all actives have a fitted effect of over 65% in size
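HEPG2 CAGA-GFP cells (1000/well, DMEM with 1% FBS) were pre-incubated 2 h at 37 degrees C, given compound by pin tool, then stimulated with TGF-beta at 500 pg/mL final for 18 h before per-cell GFP fluorescence imaging.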
HepG2 tox – kills HepG2 cells in TGF-b inhibitor counter-screen. HepG2 CAGA-GFP viability, ATP luminescence, 18 h. Potency, µM (top dose mostly 46.1 µM), most hits filed as cytotoxic. AID 588856. 410,000 compounds, 0.76% hits
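HepG2 CAGA-GFP cells (1000/well, DMEM with 1% FBS) received compound, then TGF-beta at 500 pg/mL final, and were incubated 18 hours at 37 degrees C. Viability was read by CellTiter-Glo luminescence. Media-only wells were set as complete cell-killing and DMSO as no toxicity.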
IL1B secr inh – blocks inflammasome-driven IL-1 beta release | THP-1 LPS/ATP IL-1B secretion, AlphaLISA, 16 h; stronger effect = lower value | activity change, % at 57.5 µM | AID 743279 | 360,000 compounds, 4.7% hits; in the data active = activity change below about -50%; inconclusive = mostly about -30% to -49%
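Secreted IL-1B measured by AlphaLISA bead assay after 16 h compound exposure of THP-1 cells; compounds (final up to 57.5 uM) added 1 h before LPS (250 ng/mL) and ATP (1.25 mM) stimulation; lower signal means less secretion.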
Hits are given with their value; – = inactive; ? = inconclusive; · = not tested or not shown; [ ] = remark or other dose. Unless noted, calls follow the shape of the dose curve; as a rule, active = well fitted curve in the direction sought with a large enough effect; inconclusive = small, poorly fitted or top-dose-only effect, or another doubt; inactive = no such curve, though single readings can be large; an effect the other way counts as inactive or inconclusive.

SMILES	DT40 TDP1 no CPT	TDP1 inh	TDP1 cell CPT	TGFb SMAD3 inh	HepG2 tox	IL1B secr inh
CCN(C(=O)COn1nnc2ccc(S(=O)(=O)N(C)C)cc21)C1CCS(=O)(=O)C1 (configuration not stated)	–	–	–	–	–	–
O=c1c(-c2ccccc2)nc2cnc(Oc3cccc(Cl)c3)nc2n1C[C@H]1CCCO1	–	·	–	·	·	·
OC(COc1ccccc1)CN1CCN(Cc2ccc3c(c2)OCO3)CC1 (configuration not stated)	–	–	–	–	–	–
CCOC(=O)c1ccc(NS(=O)(=O)c2ccc3c(c2)CCCN3C(C)=O)cc1	?	–	–	–	–	–
O=C(C#Cc1ccccc1)Nc1ccccc1F	18µM	·	21µM	?	–	-93
CC(C)(C)[C@H]1COC(=O)[C@@H](NC(=O)OCC2c3ccccc3-c3ccccc32)C/C=C\C[C@@H](CC(=O)N[C@@H](CO)Cc2ccccc2)C(=O)N1	6.5µM	–	9.2µM	?	–	–
c1ccc2c(c1)nnn2-c1ncnc2sccc12	–	–	–	–	–	–
CCOC(=O)C1(Cc2ccc(OC)cc2)CCN(C(=O)c2ccc3[nH]ccc3c2)CC1	7.3µM	–	9.2µM	?	–	–
Cc1noc(C)c1-c1cc(NCc2ccccc2)ncn1	23µM	–	?	·	·	·
CN1CCN(c2ccc(NC(=O)c3cc(S(N)(=O)=O)ccc3N3CCOCC3)cc2)CC1	–	–	–	–	–	–
Cc1ccccc1Nc1oc(-c2ccccc2)nc1-c1cccs1	·	–	·	·	·	·
COc1ccc(/C=N/NC(=O)c2nc(-c3ccccc3)cc(-c3ccccc3)n2)cc1	26µM	–	?	–	–	-80
CNC(=S)NNC(=O)c1ccccc1F	–	–	–	–	–	–
COC(=O)c1ccccc1NC(=O)c1ccc(-c2ccc(Br)cc2)o1	1.6µM	–	–	–	–	–
Cc1ccc(S(=O)(=O)N2[C@@H](c3ccc(Br)cc3)C(C(=O)O)=CC[C@H]2c2ccc(Cl)cc2)cc1	?	–	?	?	–	–
CN1/C(=C\C(=O)Nc2ccc(Cl)cc2)C(C)(C)c2ccccc21	?	–	?	?	–	-58
O=C(O)CCC(=O)N1N=C(c2c(-c3ccccc3)c3cc(Cl)ccc3[nH]c2=O)CC1c1ccccc1 (configuration not stated)	–	–	–	–	–	–
O=[N+]([O-])c1cccc(/C=N\N=C2c3ccccc3-c3ccccc32)c1O	16µM	–	?	–	–	–
COc1cc(CNC(=O)C2CC(O)CN2C(=O)Nc2ccccc2)cc(OC)c1OC (configuration not stated)	–	·	–	–	–	–
CCOC(=O)N1CCN(C(=O)CSCC(=O)Nc2nc(-c3ccc4c(c3)OCO4)cs2)CC1	21µM	–	21µM	–	–	?
O=C(Cc1ccc(F)cc1)N1CCC(CC2CC(c3cccc(Br)c3)=NO2)(C(=O)NCC2CCCCC2)CC1 (configuration not stated)	?	·	?	–	–	?
CC(C)CC(=O)Nc1cccc(NC(=O)CC(C)C)n1	–	–	–	–	–	–
CC1Cc2ccccc2N1C1=CC(=O)CCC1 (configuration not stated)	5.8µM	–	7.3µM	?	–	–
Oc1ccc(CNc2ccc(C(F)(F)F)cc2F)c2cccnc12	·	–	·	·	·	·
CC(=O)c1ccccc1NC(=O)c1ccc(OCc2c(C)noc2C)cc1	18µM	–	?	–	–	-66
SMILES	DT40 TDP1 no CPT	TDP1 inh	TDP1 cell CPT	TGFb SMAD3 inh	HepG2 tox	IL1B secr inh
C/C(=N\NC(=S)NCCc1ccccc1)c1cccs1	5.2µM	–	5.2µM	?	–	–
CCCCCCCCn1cnc2c(N)c(C)c(C)cc21	?	–	?	?	20µM	–
Cn1cc(S(=O)(=O)N2CCOCC2)cc1C(=O)Nc1cccc(C#N)c1	–	–	–	–	–	·
COc1ccc(CCNC(=O)c2ccc3c(c2)N(Cc2ccccc2F)C(=O)c2ccccc2S3=O)cc1OC (configuration not stated)	26µM	–	15µM	–	–	·
CCOc1ccc(C(=O)NCc2nc3cccnc3n2Cc2cccc(OC)c2)cc1	–	–	–	–	–	·
COc1ccccc1N1CCN(C(=O)CCn2cnc3onc(-c4ccc(F)cc4)c3c2=O)CC1	20.6µM	–	?	?	–	·
C[C@H]1C2=C3C(C[C@H]4C(=O)N(c5ccccc5)C(=O)[C@H]4[C@H]3[C@@]3(Cc4ccccc4)C(=NCCc4c[nH]c5ccccc45)OC(=O)N3C2=O)[C@H]2C(=O)N(c3ccccc3)C(=O)[C@H]21 (some centres not stated)	·	–	·	·	·	·
Cc1cc(C(=O)NCc2ccccc2C)c2c(C)nn(-c3cccc(F)c3)c2n1	?	–	?	–	–	·
CCC(CC)COC(=O)C1=C(C)NC(=O)NC1c1ccc(N(C)C)cc1 (configuration not stated)	21µM	·	?	?	7.9µM	?
CN1CCN(c2ccc([N+](=O)[O-])cc2C(=O)c2ccccc2)CC1	?	–	?	–	–	–
CCN(C1CCCCC1)S(=O)(=O)c1ccc(-n2cnnn2)c(C)c1	–	–	–	–	–	–
Cc1ccc(C(=O)N(CCc2ccccc2)Cc2ccccc2)cc1S(=O)(=O)N1CCOCC1	23µM	·	15µM	?	–	–
CC(C)NC(=O)[C@@H]1C[C@@H](Sc2ccccn2)CN1C1CCN(C)CC1	–	·	–	·	·	·
COc1ccc2c(c1)NC(c1cc(Cl)cc(Cl)c1O)c1cccn1-2 (configuration not stated)	?	–	–	–	–	–
Cc1nc(NC(=O)c2c(-c3ccccc3)c(-c3ccccc3)nn(C)c2=O)sc1C	0.58µM	–	0.46µM	–	–	·
CCc1noc(C)c1C(=O)OC(C)C(=O)Nc1ccc(Cl)cn1 (configuration not stated)	?	–	–	?	–	–
O=C(c1ccco1)N1CCN(c2ncnc3c2[nH]c2ccccc23)CC1	·	–	·	·	·	·
CCc1ccccc1NC(=O)Nc1cc(C(=O)NCc2ccccc2OC)ccc1N1CCCC1	?	–	15µM	–	–	·
COc1ccc(CC2(CO)CCN(Cc3ccc(OC(F)(F)F)cc3)CC2)cc1	18µM	–	?	14µM	20µM	·
Cc1cc(C(C)(C)CC(C)(C)C)ccc1OCCOCC[N+](C)(C)Cc1ccccc1	4.1µM	–	3.7µM	?	20µM	–
CCN(CC)C(=O)c1cccc(-c2csc(C(NC(C)=O)c3ccc(F)c(F)c3)n2)c1 (configuration not stated)	?	·	?	–	–	–
COc1ccc(NC(=O)c2cc3c(Cl)nc4ccccc4c3s2)cc1OC	21µM	–	?	–	–	–
